Measurements taken from PubChem BioAssay (NCI).
The panel holds about 83,000 compounds, 20% with a hit somewhere; the sample as a whole holds those more often.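 Results are percent growth after 48 hours of single-concentration exposure. 100 means growth as in untreated cells, lower positive values show inhibition; negative values down to -100 show cell death.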 Unmarked numbers belong to inactive results. The source made the active and inactive calls. Rule for the calls: active = growth percent below 10; inactive = the rest.

What was measured:
Assay in all cases: NCI-60 one-dose screen, 48 h (100 = growth as untreated, 0 = no growth, -100 = all killed)
Details in all cases: 10 µM unless noted
NCI-H23 lung = system: NCI-H23 lung
NCI-H226 lung = system: NCI-H226 lung
NCI-H322M lung = system: NCI-H322M lung
HOP-62 NSCLC = system: HOP-62 NSCLC
NCI-H460 lung = system: NCI-H460 lung
NCI-H522 lung = system: NCI-H522 lung
A549/ATCC NSCLC = system: A549/ATCC NSCLC
786-0 renal = system: 786-0 renal
COLO 205 colon = system: COLO 205 colon
DU-145 prostate = system: DU-145 prostate

Row | Structure (SMILES) | growth (NCI-H23 lung) | growth (NCI-H226 lung) | growth (NCI-H322M lung) | growth (HOP-62 NSCLC) | growth (NCI-H460 lung) | growth (NCI-H522 lung) | growth (A549/ATCC NSCLC) | growth (786-0 renal) | growth (COLO 205 colon) | growth (DU-145 prostate)
1 | Cc1cc(NC(=O)Nc2cc(Cl)ccc2C)no1 | 88.3% | 105% | 146% | 96.2% | 102% | 103% | 108% | 102% | 143% | 111%
2 | COc1cc2c(-c3nc4cc(Cl)c(F)cc4s3)cc(=O)oc2c(C)c1OC | -48.6% (active) | -48.8% (active) | 7.69% (active) | -65.7% (active) | -36.1% (active) | -83.9% (active) | -53.9% (active) | -70.2% (active) | -46.6% (active) | -85.3% (active)
3 | CC(=O)O[C@H]1C(=O)[C@@]2(C)C([C@H](OC(=O)c3ccccc3)[C@]3(O)C[C@H](OC(=O)[C@H](O)[C@@H](NC(=O)c4ccccc4)c4ccccc4)C(C)=C1C3(C)C)[C@]1(OC(C)=O)CO[C@@H]1C[C@@H]2O (stereo not given in full) | 27.9% | 44.8% | 28.1% | 24.6% | 7.33% (active) | -25.2% (active) | 13.1% | 17.6% | 1.91% (active) | -36.8% (active)
4 | CN=C(NC)N/N=C(C)\C=N\NC(=NC)NC | 104% | 98.8% | 107% | 100% | 104% | 102% | 100% | 102% | 102% | 109%
5 | Cc1cc(O)c2c(c1)C[C@H]1[C@@H]3CC[C@H]4CC(=O)CC[C@]4(C)[C@H]3CC(=O)[C@]21C | 77.3% | 94.6% | 104% | 123% | 99.2% | 73.9% | 77% | 87.8% | 104% | 85.2%
6 | Cc1ccc(C(=O)Nc2ccc(Cl)cc2C(=O)NCc2ccccc2)cc1 | 96.7% | 92.9% | 98.2% | 88.3% | 92.4% | 53.9% | 85.9% | 97.8% | 97.4% | 96%
7 | COc1ccc(Cn2c(NCCCN(C)C)nc(=O)n(Cc3ccc(F)cc3)c2=O)cc1 | 103% | 90.7% | 83% | 93.5% | 108% | 95% | 110% | 89.3% | 94.8% | 99.4%
8 | CCOC(=O)c1cc(-c2cccnc2)nc2c(Cl)cc(Cl)cc12 | 89.6% | 98.9% | 84.1% | 92.5% | 106% | 93.6% | 74.9% | 72.5% | 121% | 103%
9 | COc1ccc(OC)c(/C=C/c2nc(=S)n(-c3ccc(Cl)cc3)[nH]2)c1 | 48.7% | 73.3% | 100% | 69.7% | 38.9% | 82.1% | 66.3% | 58.9% | 104% | 87.6%
10 | Clc1ccccc1[C@@H]1C[C@@H]2Cc3cc(Br)c4ccccc4c3N1O2 | 50.8% | 73.5% | 61% | 54.3% | 18.1% | 20% | 48% | 56.1% | 33.1% | 61%
11 | COc1ccc(-c2c(-c3cc(OC)c(OC)c(OC)c3)noc2N)cc1 | 31.1% | 16% | 43.2% | 41.4% | 7.26% (active) | -28.9% (active) | 22.3% | 20% | -72% (active) | -3.15% (active)
12 | c1ccc(-c2nnc(Nc3nnc(-c4ccccc4)s3)s2)cc1 | 109% | 101% | 86.9% | 101% | 101% | 104% | 103% | 106% | 116% | 112%
13 | CCCCc1nc(Cl)c(CO)n1Cc1ccc(-c2ccccc2-c2nn[nH]n2)cc1 | 106% | 99.3% | 97.1% | 97.7% | 108% | 92.8% | 105% | 106% | 96.6% | 110%
14 | S=C1SCN(Cc2ccccc2)CN1Cc1ccco1 | 94.1% | 111% | 112% | 85.3% | 105% | 4.84% (active) | 101% | 90.5% | 83.3% | 68.3%
